# Results reported in publication PMC7819943, “Rice protein-binding microarrays: a tool to detect cis-acting elements near promoter regions in rice”.
# Whole data set: some 39,000 sequences, median “fluorescence intensity (a.u.)” near 4,300, cut for the highest 2% near 39,000. The sample holds the highest values, similar sequences and a random draw of the others, so the mix is not that of the screen.
# Target: T1, OsSMF1 (Oryza sativa, UniProt Q6ZLB0 1-436)
# T1 sequence: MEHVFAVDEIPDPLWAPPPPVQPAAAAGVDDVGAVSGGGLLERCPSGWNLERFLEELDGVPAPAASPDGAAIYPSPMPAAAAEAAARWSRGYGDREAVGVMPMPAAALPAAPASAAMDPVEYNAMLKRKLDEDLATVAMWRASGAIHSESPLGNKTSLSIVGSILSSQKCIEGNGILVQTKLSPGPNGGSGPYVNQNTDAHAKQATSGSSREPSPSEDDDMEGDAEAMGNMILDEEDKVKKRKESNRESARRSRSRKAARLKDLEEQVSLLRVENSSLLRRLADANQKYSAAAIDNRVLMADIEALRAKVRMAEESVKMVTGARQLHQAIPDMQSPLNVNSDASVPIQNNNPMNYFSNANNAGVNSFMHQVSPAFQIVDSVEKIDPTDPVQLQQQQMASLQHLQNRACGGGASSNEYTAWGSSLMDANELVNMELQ
# Assay: protein-binding microarray (RPBM); PBS, 2% BSA, 51.3 ng/ul salmon testes DNA, 50 uM zinc acetate, 200 nM TF, 25 C, 1 h; high values mean tight binding
# Conditions: protein: recombinant; tags: N-terminal polyhistidine and DsRed monomer fusion (pET32a); chain copies: 2; label: CyDye5-dUTP incorporated in the synthesized complementary strand; 3' TTTTT single-stranded linker to array surface; dsDNA, one strand shown
# Method in brief: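 Polyhistidine-tagged DsRed fusions of transcription factors, joined at the N-terminus, were expressed in E. coli BL21-CodonPlus and isolated on Ni–NTA. They were incubated at 200 nM for 1 h at 25 °C on a custom Agilent array, double-stranded and BSA-blocked, in PBS with 2% BSA, salmon testes DNA and 50 µM zinc acetate. The binding signal is per-feature fluorescence intensity (arbitrary units) read on an Axon 4000B scanner after washing.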
row,Sequence,binding signal
1,TTTGACTCCGATTTTATCCGACGTGGCAGCTGACTCAGCGCGGAGTCACCTAGTGCAG,25300 fluorescence intensity (a.u.)
2,TCTTTTGGTTTACAACACTTTGTATGCTAGCATTATTTTGCGGAGTCACCTAGTGCAG,3420 fluorescence intensity (a.u.)
3,CACTCTCCTCCTACACTGCATGCTGCTGCTGACGTGGCTCCGGAGTCACCTAGTGCAG,24900 fluorescence intensity (a.u.)
4,GGCTATTGGGAGCCACGTCAGCCGGTGGCCTCCGCCATCGCGGAGTCACCTAGTGCAG,22600 fluorescence intensity (a.u.)
5,TTTGCCTACTCATCACCACATGTATAAAGTGTAAACTTTACGGAGTCACCTAGTGCAG,5240 fluorescence intensity (a.u.)
6,AAACCCAATCCAGTTAGGAATAGAACATTAGATATCCAACCGGAGTCACCTAGTGCAG,3940 fluorescence intensity (a.u.)
7,ACGACGACGACGTCGACGTGTGAACCAGTCAACTGCCACGCGGAGTCACCTAGTGCAG,8590 fluorescence intensity (a.u.)
8,TTCTTCGAGGACCACATGCGTGAGTGGATGACGGAGTTCCCGGAGTCACCTAGTGCAG,3950 fluorescence intensity (a.u.)
9,GCAGTTTGTCTCATGTGCTGCTGACTAGATATTGATCATACGGAGTCACCTAGTGCAG,11400 fluorescence intensity (a.u.)
10,ATATATACCTGCATACACTAGACTAGTATAATACCTGGCACGGAGTCACCTAGTGCAG,3530 fluorescence intensity (a.u.)
11,AATCGTGCTCGATTGACCTCACTAATTCATCCCTGTAACCCGGAGTCACCTAGTGCAG,25700 fluorescence intensity (a.u.)
12,CCGAGTCAATACTGCCACGTAGCGCGCCACGTCAGCGAAACGGAGTCACCTAGTGCAG,26300 fluorescence intensity (a.u.)
13,CACGGCATCGGCATCGGCAGCCACGCCTCGCGTGGCACGGCGGAGTCACCTAGTGCAG,4720 fluorescence intensity (a.u.)
14,TCTCCCAGGCCACCATCGGCGTCCACATCCCGCCGTCCGCCGGAGTCACCTAGTGCAG,3510 fluorescence intensity (a.u.)
15,CGTGTCCTAATCACCTTGCTTACGTGGCACTTGCCGATTCCGGAGTCACCTAGTGCAG,43900 fluorescence intensity (a.u.)
16,CCGAGTGACGATGCAGCTGAGTCGGAGCGCAGCACGACTTCGGAGTCACCTAGTGCAG,4290 fluorescence intensity (a.u.)
17,AACACACTAGTAATACGAATCTGAATATGGTACTAGGATACGGAGTCACCTAGTGCAG,64200 fluorescence intensity (a.u.)
18,CTGAAATGACCAGAATGCCCCTCCGTCCTACCCCACAATCCGGAGTCACCTAGTGCAG,19900 fluorescence intensity (a.u.)
19,TGACCTAGCTAGCTACCTTTTCCCTCTTCCATCACATATACGGAGTCACCTAGTGCAG,3800 fluorescence intensity (a.u.)
20,CGCCGCCTCCGCCTCCGCCTCCGCTGCTCGCCGACCGGAGCGGAGTCACCTAGTGCAG,4680 fluorescence intensity (a.u.)
21,GAGAGAAGAGGGGAAAAGAGAGAGGAGTTTGATGACGTGGCGGAGTCACCTAGTGCAG,39300 fluorescence intensity (a.u.)

row,Sequence,binding signal
1,GGATCGAAACTTGTGTTAAACACGTCAACTTCATGCATCTCGGAGTCACCTAGTGCAG,3310 fluorescence intensity (a.u.)
2,CGCGAAAGGCGTGAAACCAGTGCACGCATCACCCATCTCGCGGAGTCACCTAGTGCAG,3400 fluorescence intensity (a.u.)
3,ATTGGACGATAAAATATTGGACGGTGATTCACCTTTTAGACGGAGTCACCTAGTGCAG,3170 fluorescence intensity (a.u.)
4,ACATGCCGCTAGGAAATATCCCATCCGGTGCCTGTCTAGACGGAGTCACCTAGTGCAG,3150 fluorescence intensity (a.u.)
5,TTCACGCCCTGTAACATCGTGTGCATCCATCCCTCCACCGCGGAGTCACCTAGTGCAG,4190 fluorescence intensity (a.u.)
6,CACGATTGCTCGGTGAGCACTGAGCAGTGACCTCATTCGGCGGAGTCACCTAGTGCAG,3820 fluorescence intensity (a.u.)
7,AGAGGGCGTGTACTCGTGACATCGTGTGTGTGCGTGTGCGCGGAGTCACCTAGTGCAG,6670 fluorescence intensity (a.u.)
8,GTCAGTGGCTCAGTGCCACCCGTAGTGTACTGCCACTCCGCGGAGTCACCTAGTGCAG,3370 fluorescence intensity (a.u.)
9,TATGGAGTGAAATGTCAGACTCCAAATGACTTATATGATGCGGAGTCACCTAGTGCAG,64100 fluorescence intensity (a.u.)
10,TGGAAAGAATACAGTATGATATGGTCTTATTTTGTCTGCCCGGAGTCACCTAGTGCAG,41200 fluorescence intensity (a.u.)
11,CCAGCATCGCCGGCAGATCCACGTCGAGCATCGCGGCAGGCGGAGTCACCTAGTGCAG,5190 fluorescence intensity (a.u.)
12,AAAATGGAGAGAAGAGGAAGGGACAGATGACGTGGCATCCCGGAGTCACCTAGTGCAG,48900 fluorescence intensity (a.u.)
13,TTATAAATTAAATTTTATGTAATGAAAATAATATCATTGGCGGAGTCACCTAGTGCAG,3900 fluorescence intensity (a.u.)
14,GTATGGGTTCGAGGAGTGATGTGGTGATGGGCAAACCCATCGGAGTCACCTAGTGCAG,3300 fluorescence intensity (a.u.)
15,GTGTGAAAAGATGCTGGCCCAATTAATTTGCGCGCGTCATCGGAGTCACCTAGTGCAG,48700 fluorescence intensity (a.u.)
16,TATGAACACATATGTAGCATACGCTTAAATAGACGAAGACCGGAGTCACCTAGTGCAG,40500 fluorescence intensity (a.u.)
17,AATCAACAAATAACTAATATTCTTACATCAGCTACTATAACGGAGTCACCTAGTGCAG,28600 fluorescence intensity (a.u.)
18,CGTAACGCGATCGAGAACCGACTCAGCCGAGACTCATCGTCGGAGTCACCTAGTGCAG,3710 fluorescence intensity (a.u.)
19,GGGCCAAATTTTATCGAGAAGATTAGACACGAGTATGGGCCGGAGTCACCTAGTGCAG,47600 fluorescence intensity (a.u.)
20,ATACCGCGACAATGACATCTGAGTCAATGACTCGTGATAACGGAGTCACCTAGTGCAG,4510 fluorescence intensity (a.u.)
21,TTAAATGAATCATTTTGTTCCTATTTCTAAAATAAACTATCGGAGTCACCTAGTGCAG,3380 fluorescence intensity (a.u.)
